Only some compounds are listed: those with a hit (about 3.2% of all), similar ones and a draw of the others.
DNA Pol III inh – blocks replication by bacterial DNA polymerase III holoenzyme; reconstituted DNA polymerase III holoenzyme replication, biochemical; Potency, µM (top dose mostly 57.1 µM), for inactives: top-dose activity change, negative = inhibition; 71,000 tested, 0.25% active; also: potency is read from the fitted curve at half-maximal effect; % is scaled to controls: 0 for no effect and ±100 for the full control effect
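Reconstituted *E. coli* holoenzyme (0.35 nM Pol III, 1 nM beta, 154 nM SSB, 2 nM primase) was preincubated with compound for 15 min at RT. Synthesis on 1.4 nM ssM13Gori ran 35 min, then was stopped with PicoGreen/EDTA and read as dsDNA fluorescence.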
BRCT inh green – blocks human BRCA1 BRCT binding to phosphopeptide, green readout | 75,000 tested, 0.05% active | P38398 | BRCA1 BRCT-phosphopeptide binding, green fluorescence polarization | Potency, µM (top dose mostly 76.9 µM), without a hit: at the highest dose activity change, negative = inhibition, usual class: inhibitors;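 also: potency is read from the fitted curve at half-maximal effect; plate controls were peptide without protein for full effect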
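Fluorescence polarization: His-tagged BRCT (~35 kDa BRCA1 C-terminus, 250 nM) bound to 100 nM fluorescein-labeled phosphorylated 10-aa BACH1 peptide, pH 7.3 phosphate buffer with DTT and Tween 20. Compounds incubated 12 min at room temperature; inhibition read as lowered polarization.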
HEK293 cAMP cs – counter-screen for TSHR agonists: cAMP increase in parental HEK293; parental HEK293 CNG cAMP sensor, membrane potential fluorescence; Potency, µM (titrated, usually from 57.1 µM), for the others: at the highest dose activation, usual class: activators; 73,000 tested, 2.5% active; also: potency is read from the fitted curve at half-maximal effect; % of control where 0% means no effect; nearly all actives have a fitted effect of over 55% in size
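Parental HEK 293 cells stably expressing a modified CNG channel (no TSHR) report cAMP rise as membrane depolarization. Membrane potential dye with 100 uM RO 20-1724 was loaded for 60 min at room temperature, then compound added for 30 min; fluorescence read at 590 nm.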
TSHR ag – agonists of human thyroid stimulating hormone receptor. P16473. HEK293-CNG-TSHR cells (CNG channel as cAMP sensor), membrane potential dye, cAMP. Potency, µM (series often up to 57.1 µM), without a hit: at the top dose activation, actives largely listed as activators. 73,000 tested, 0.48% active. AID 926; active = well fitted activation curve with a large enough effect in the main read-out, with a control signal flat, not every such curve was filed as active; inconclusive = small, poorly fitted or top-dose-only effect, or a change in a side signal; inactive = no such curve, though single readings can be large or run the other way; % of control where 0% means no effect;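 also: the control signal comes from parental cells without the receptor; potency is read from the fitted curve at half-maximal effect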
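HEK 293 cells stably expressing TSHR and a modified CNG channel, with CNG-only parental cells as counterscreen, were preloaded 60 min at room temperature with membrane potential dye containing 100 uM RO 20-1724. Compound exposure was 30 min, and depolarization was read as fluorescence at 590 nm.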
BRCT inh red – BRCT-phosphoprotein interaction inhibition (red fluorophore). P38398. BRCT-phosphopeptide binding, red fluorescence polarization. Potency, µM (series often up to 76.9 µM), inactives show at the top dose activity change, negative = inhibition, actives largely listed as inhibitors. 75,000 tested, 0.03% active; also: % is scaled to controls: 0 for no effect and ±100 for the full control effect
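Rhodamine-labelled pBACH1 10-mer (100 nM) bound to BRCT domain (100 nM) at pH 7.3; compounds incubated 12 min room temperature, polarization read. Free peptide defines full inhibition; unlabelled decapeptide titrated as control.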
YjeE inh – inhibitors of E. coli YjeE (TsaE). P0AF67. purified YjeE enzyme, qHTS inhibition assay. Potency, µM. 71,000 tested, 0.05% active
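Fluorescence polarization of a BODIPY Texas Red–ADP probe (2 uM) bound to purified YjeE (10 uM) was read after 15 min room-temperature incubation with compounds. Loss of polarization marks inhibitors; ADP serves as titrated control.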
An asterisk follows results filed as active; i = inactive; ? = inconclusive; . = not tested or not shown; [ ] = another dose, or the depositor's remark. Unless noted, calls follow the shape of the dose curve; as a rule, active = well fitted curve in the direction sought with a large enough effect; inconclusive = small, poorly fitted or top-dose-only effect, or another doubt; inactive = no such curve, though single readings can be large; an effect the other way counts as inactive or inconclusive.

SMILES | DNA Pol III inh | BRCT inh green | HEK293 cAMP cs | TSHR ag | BRCT inh red | YjeE inh
CN(C)c1ncc2nc(-c3ccc(Cl)cc3)c(=O)n(Cc3ccc(F)cc3)c2n1 | -3.5% | -1.2% | 6.3%[0.457 µM] | -7.1% | -0.8% | i
N#Cc1nc(COc2ccccc2F)oc1NCc1ccc(F)cc1 | -2.0% | 4.4% | ? | ? | 0.9% | i
COc1cc2c(cc1OC)C(COc1ccc(F)cc1)N(C(=O)c1ccco1)CC2 (configuration not stated) | -7.3% | -2.6% | 27.2% | . | 0.9% | i
Cc1ccc(/C=c2\sc3nc(-c4ccccc4Br)nn3c2=O)o1 | -8.2% | 0.4% | 9.0% | 24.4% | 1.0% | i
O=C(NC1CCCCC1)C(c1ccccc1F)N(Cc1ccco1)C(=O)Cn1nnc2ccccc21 (configuration not stated) | -0.8% | -3.2% | 20µM* | ? | 0.6% | i
COc1ccc(CCNc2oc(COc3ccc(Br)cc3)nc2C#N)cc1OC | -0.3% | 0.8% | ? | ? | -1.0% | i
CC1CN(c2oc(-c3ccco3)nc2S(=O)(=O)c2ccccc2)CC(C)O1 (configuration not stated) | 1.8% | -2.5% | 26.7% | 25.1µM* | 0.0% | i
O=C(NC1CCCCC1)C(c1ccc(F)cc1)N(Cc1ccco1)C(=O)Cn1nnc2ccccc21 (configuration not stated) | -4.5% | -0.9% | 15.8µM* | ? | 0.0% | i
Cc1ccc(-c2nn(-c3ccccc3)cc2C2SCC(=O)N2Cc2ccccc2)o1 (configuration not stated) | -10.8% | -0.3% | 13.2% | 25.1µM* | 0.2% | i
COc1ccc(C(=O)OCCNC(=O)c2c(Cl)nc3ccccn23)cc1 | -13.4% | 0.4% | -1.4% | 24.8% | 0.4% | i
Cc1c(NC(=O)c2cnn3c(C(F)(F)F)cc(-c4ccco4)nc23)c(=O)n(-c2ccccc2)n1C | 5.5% | 0.7% | 7.4% | 11.1% | 0.1% | i
CCN(CC)S(=O)(=O)c1ccc(N2CCCC2)c(C(=O)OCC(=O)/C(C#N)=C(\C)N)c1 | -1.3% | 0.2% | 14.8% | 25.1µM* | -0.4% | i
O=C1c2ccccc2NC2CCCCC12 (configuration not stated) | -6.8% | 0.0% | 5.01µM* | ? | 1.0% | i
FC(F)(F)c1cccc(N2CCN(c3nnnn3-c3ccccc3)CC2)c1 | 0.4% | 5.9% | 31.6µM* | ? | -1.4% | i
CSCCC(NC(=O)c1ccccc1)C(=O)NC1CCCC1 (configuration not stated) | -2.2% | -0.5% | 14.1% | -0.3% | 0.3% | i
COc1cccc(-n2nnnc2SCC(=O)Nc2cccc(C)n2)c1 | 1.1% | 0.1% | 25.1µM* | ? | -0.5% | i
COCC(=O)N(Cc1cc2cc(OC)ccc2[nH]c1=O)c1ccccc1 | -6.6% | 2.3% | 0.2% | -65.9% | -0.3% | i
Cc1cc(N2CCC(C(=O)NC3CC3)CC2)nc(-c2ccccc2)n1 | -2.6% | 0.3% | 16.3% | 2.0% | -1.0% | i
CCOC(=O)c1ccc2c(c1)C1C=CCC1C(C(=O)O)N2 (configuration not stated) | 15.8µM* | -29.0% | 2.4% | 3.9% | ? | i
Cc1ccc(SCCNS(=O)(=O)c2ccc(F)cc2)cc1 | 2.5%[11.4 µM] | -0.6% | 18.2%[11.4 µM] | 1µM* | -1.5% | i
O=C1CCN2C=Nc3cccc4ccc1c2c34 | 119.2% | 15.8µM* | -8.5% | 1.3%[11.4 µM] | 0.1% | i
Cc1ccc(-n2nnnc2SCC(=O)Nc2ccccc2N2CCCCC2)cc1C | 1.2% | -1.9% | 3.16µM* | ? | -0.6% | i
O=P(O)(O)C(O)C(F)(F)C(F)(F)C(F)(F)C(F)F (configuration not stated) | -4.9% | -1.2% | 3.98µM* | ? | -2.3% | i
CCOc1cc(C(=O)OCc2ccc(C(=O)OC)o2)cc(Br)c1OC | -5.3% | -3.5% | 31.6µM* | ? | 0.0% | i
CCCc1cc(C(=O)Cc2ccc(C(=O)OCC)o2)c(O)cc1O | -7.9% | 0.1% | 20µM* | ? | -1.8% | i
O=C(NC1(C(F)(F)F)NC(=O)N(Cc2ccco2)C1=O)c1cccs1 (configuration not stated) | -5.2% | -1.5% | -2.0% | 9.6% | -0.6% | i

Screens deposited in PubChem by National Center for Advancing Translational Sciences (NCATS).
